In PubChem BioAssay (NCI) one finds growth data, which are given here for eight molecules.

Compounds without any hit were thinned out: in the full panel of roughly 83,000, 20% have a hit.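 Results are percent growth after 48 hours of single-concentration exposure. 100 means growth as in untreated cells, lower positive values show inhibition; negative values down to -100 show cell death.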 A number with no mark means an inactive call. Calls of active or inactive are those of the source. How the source made its calls: active means growth percent below 10; inactive means the rest.

Some test systems named below: DU-145 prostate; K-562 leukemia; MALME-3M melanoma; MDA-MB-231 breast; RXF 393 renal; SF-268 CNS; SF-295 CNS; SF-539 CNS; UACC-257 melanoma; M14 melanoma; HCT-15 colon; HT29 colon; SNB-75 CNS; U251 CNS; PC-3 prostate; SK-MEL-5 melanoma; LOX IMVI melanoma; SK-MEL-28 melanoma; SNB-19 CNS; UACC-62 melanoma.
Experiment in all cases: NCI-60 one-dose screen, 48 h (100 = growth as untreated, 0 = no growth, -100 = all killed)
Common to all, as to settings: 10 µM unless noted

As to `C[C@H](Nc1ncnc2ccc(-c3cnc(Cl)c(NS(C)(=O)=O)c3)cc12)c1ccccc1`, the growth in the assay on DU-145 prostate is -2.78% (active); with K-562 leukemia, 17.2%; with MALME-3M melanoma, -43.1% (active); in the assay on MDA-MB-231 breast, -17.1% (active); in the assay on RXF 393 renal it was -54.5% (active); in the assay on SF-268 CNS, -3.03% (active). Besides, the growth in the assay with SF-295 CNS was -25.6% (active); in the assay with SF-539 CNS it was -42.8% (active); in the assay with UACC-257 melanoma, -18.4% (active); with M14 melanoma, -13.5% (active); with HCT-15 colon, -23.7% (active); in the assay with HT29 colon, -28.9% (active). Also, the growth with SNB-75 CNS was -3.07% (active); in the assay on U251 CNS it was -52.6% (active); with PC-3 prostate, 2.25% (active); in the assay on SK-MEL-5 melanoma it was -92.7% (active); in the assay on LOX IMVI melanoma, -60.4% (active); in the assay with SK-MEL-28 melanoma, -18.2% (active).
As to `CC(=C(c1ccc(OCCN(C)C)cc1)c1ccc(OCCN(C)C)cc1)c1ccc(Cl)cc1`, the growth in the assay with DU-145 prostate is -73.6% (active); in the assay with K-562 leukemia it was -9.65% (active); with MALME-3M melanoma, -79.9% (active); in the assay on MDA-MB-231 breast, -75.4% (active); in the assay with RXF 393 renal, -86.6% (active); with SF-268 CNS, -47.7% (active). Besides, the growth was -78.1% (active) in the assay on SF-295 CNS; -83% (active) with SF-539 CNS; -69.6% (active) in the assay with UACC-257 melanoma; -63.5% (active) in the assay with M14 melanoma; -79.7% (active) in the assay on HCT-15 colon; -20.2% (active) in the assay with SNB-75 CNS. In addition, the growth is -40.9% (active) in the assay on SNB-19 CNS; -60.6% (active) in the assay with U251 CNS; -52.9% (active) in the assay on PC-3 prostate; -95.9% (active) in the assay on SK-MEL-5 melanoma; -67.6% (active) in the assay with UACC-62 melanoma; -92.8% (active) in the assay with LOX IMVI melanoma. The growth in the assay on SK-MEL-28 melanoma was -82.6% (active).
For `NC1C2CCC1CN(c1cnc(C(=O)Nc3cc(F)cc4cccnc34)cn1)C2` (stereo not given), the growth with DU-145 prostate was 71.2%; in the assay on K-562 leukemia it was 3.9% (active); in the assay with MALME-3M melanoma it was 49.5%; in the assay with MDA-MB-231 breast, 39.4%; in the assay with RXF 393 renal, 61.6%; in the assay with SF-268 CNS, 73.5%. The growth was 76.3% with SF-295 CNS; 64.6% with SF-539 CNS; 98.3% in the assay on UACC-257 melanoma; 48.4% with M14 melanoma; 6.16% (active) in the assay with HCT-15 colon; 46.4% with SNB-75 CNS. Further, the growth was 69.7% with SNB-19 CNS; 60.1% in the assay on U251 CNS; 61.4% in the assay on PC-3 prostate; 93.2% in the assay with SK-MEL-5 melanoma; 78.9% in the assay with UACC-62 melanoma; 26.3% in the assay on LOX IMVI melanoma. In addition, in the assay with SK-MEL-28 melanoma, the growth was 63.5%.
Take `CC/C(=C(/c1ccc(Cl)cc1)c1ccc(OCCN)cc1)c1ccccc1`: the growth is 82.7% with DU-145 prostate; 19.7% in the assay with K-562 leukemia; 94.8% in the assay with MALME-3M melanoma; 86.6% in the assay with MDA-MB-231 breast; 92.8% with RXF 393 renal; 103% in the assay on SF-268 CNS. Besides, the growth with SF-295 CNS is 107%; in the assay on SF-539 CNS, 98.6%; in the assay with UACC-257 melanoma, 106%; with M14 melanoma it was 88.7%; in the assay with HCT-15 colon, 55.7%; with SNB-75 CNS, 110%. Further, the growth with SNB-19 CNS was 99.8%; in the assay with U251 CNS it was 92.6%; in the assay with PC-3 prostate, 103%; in the assay with SK-MEL-5 melanoma, 99.1%; with UACC-62 melanoma it was 107%; in the assay on LOX IMVI melanoma, 27.8%. In addition, the growth in the assay on SK-MEL-28 melanoma was 108%.
On to `CCOP(=O)(OCC)OC[C@]12CCC(C)(C)C[C@H]1C1=CC[C@@H]3[C@@]4(C)CC[C@H](OP(=O)(OCC)OCC)C(C)(C)[C@@H]4CC[C@@]3(C)[C@]1(C)CC2`, for which the growth is 83.1% in the assay on DU-145 prostate; 28.9% in the assay on K-562 leukemia; 62.6% in the assay with MALME-3M melanoma; 50.2% with MDA-MB-231 breast; 74.9% in the assay with RXF 393 renal; 73.1% with SF-268 CNS. For the same molecule, the growth is 51.8% in the assay on SF-295 CNS; 66.9% in the assay with SF-539 CNS; 55% in the assay with UACC-257 melanoma; 51.9% in the assay on M14 melanoma; 34.6% with HCT-15 colon; 58.9% in the assay with SNB-75 CNS. Moreover, the growth was 71.2% with SNB-19 CNS; 49.1% with U251 CNS; 19.3% in the assay with PC-3 prostate; 31.3% in the assay on SK-MEL-5 melanoma; 53.9% with UACC-62 melanoma; 37.2% in the assay on LOX IMVI melanoma. In the assay with SK-MEL-28 melanoma, the growth was 78.9%.
As for `CCN1CCN(c2ccc(NC(=O)Nc3ccc4c(ccn4-c4ccnc(C(=O)NC)c4)c3)cc2C(F)(F)F)CC1`, the growth was 86% in the assay with DU-145 prostate; -9.49% (active) with K-562 leukemia; -65.2% (active) in the assay with MALME-3M melanoma; 58.1% in the assay with MDA-MB-231 breast; -30.7% (active) in the assay on RXF 393 renal; 83.9% with SF-268 CNS. For the same molecule, the growth in the assay on SF-295 CNS is -47.1% (active); with SF-539 CNS, -55.3% (active); in the assay on UACC-257 melanoma, 96.7%; in the assay with M14 melanoma, 17.9%; with HCT-15 colon it was 9.57% (active); with SNB-75 CNS, 43.7%. The growth is 81% in the assay with SNB-19 CNS; 44.7% in the assay with U251 CNS; 52.6% with PC-3 prostate; 67.4% in the assay on SK-MEL-5 melanoma; 92.8% with UACC-62 melanoma; -87.7% (active) with LOX IMVI melanoma. In the assay with SK-MEL-28 melanoma, the growth was -81% (active).
Regarding `O=C(CN1CCN(c2cc(=O)[nH]c3ccc(F)cc23)CC1)N(c1ccccc1)c1ccccc1`, the growth was 107% in the assay on DU-145 prostate; 94.9% with K-562 leukemia; 100% with MALME-3M melanoma; 98.1% in the assay with MDA-MB-231 breast; 103% with RXF 393 renal; 99.8% in the assay with SF-268 CNS. In addition, the growth in the assay with SF-295 CNS was 107%; in the assay on SF-539 CNS, 101%; with UACC-257 melanoma, 106%; in the assay with M14 melanoma, 105%; in the assay on HCT-15 colon it was 97.7%; with SNB-75 CNS, 71.3%. The growth is 93.4% in the assay with SNB-19 CNS; 107% with U251 CNS; 96.5% in the assay on PC-3 prostate; 100% in the assay with SK-MEL-5 melanoma; 98% in the assay on UACC-62 melanoma; 111% in the assay on SK-MEL-28 melanoma.
Consider `C[C@@H]1OCC2(CCN(c3cnc(C(=O)Nc4cc(F)cc5cccnc45)cn3)CC2)[C@@H]1N`, for which the growth in the assay on DU-145 prostate was 77%; with K-562 leukemia, 8.84% (active); with MALME-3M melanoma it was 53.1%; in the assay with MDA-MB-231 breast, 38.9%; in the assay on RXF 393 renal, 65.4%; in the assay on SF-268 CNS, 78.9%. The growth in the assay with SF-295 CNS was 90.8%; with SF-539 CNS, 71.7%; in the assay on UACC-257 melanoma, 102%; with M14 melanoma, 81.5%; in the assay with HCT-15 colon it was 20.9%; with SNB-75 CNS, 65.1%. Further, the growth in the assay on SNB-19 CNS is 78.1%; in the assay on U251 CNS it was 75.3%; in the assay on PC-3 prostate it was 55.7%; in the assay on SK-MEL-5 melanoma, 94.4%; with UACC-62 melanoma, 54%; in the assay with LOX IMVI melanoma, 44.5%. Moreover, the growth in the assay on SK-MEL-28 melanoma is 70%.
